# Results taken from PubChem BioAssay (NCATS).
# Inconclusive results are not listed. Activity calls are given as the source filed them. The call rests on the fitted dose curve; in most records, active means well fitted curve in the direction sought with a large enough effect; inconclusive means small, poorly fitted or top-dose-only effect, or another doubt; inactive means no such curve, though single readings can be large; an effect the other way counts as inactive or inconclusive.
# Molecular target: M-phase phosphoprotein 8 (Homo sapiens) (UniProt Q99549)
# Sequence (Q99549 whole entry, looked up): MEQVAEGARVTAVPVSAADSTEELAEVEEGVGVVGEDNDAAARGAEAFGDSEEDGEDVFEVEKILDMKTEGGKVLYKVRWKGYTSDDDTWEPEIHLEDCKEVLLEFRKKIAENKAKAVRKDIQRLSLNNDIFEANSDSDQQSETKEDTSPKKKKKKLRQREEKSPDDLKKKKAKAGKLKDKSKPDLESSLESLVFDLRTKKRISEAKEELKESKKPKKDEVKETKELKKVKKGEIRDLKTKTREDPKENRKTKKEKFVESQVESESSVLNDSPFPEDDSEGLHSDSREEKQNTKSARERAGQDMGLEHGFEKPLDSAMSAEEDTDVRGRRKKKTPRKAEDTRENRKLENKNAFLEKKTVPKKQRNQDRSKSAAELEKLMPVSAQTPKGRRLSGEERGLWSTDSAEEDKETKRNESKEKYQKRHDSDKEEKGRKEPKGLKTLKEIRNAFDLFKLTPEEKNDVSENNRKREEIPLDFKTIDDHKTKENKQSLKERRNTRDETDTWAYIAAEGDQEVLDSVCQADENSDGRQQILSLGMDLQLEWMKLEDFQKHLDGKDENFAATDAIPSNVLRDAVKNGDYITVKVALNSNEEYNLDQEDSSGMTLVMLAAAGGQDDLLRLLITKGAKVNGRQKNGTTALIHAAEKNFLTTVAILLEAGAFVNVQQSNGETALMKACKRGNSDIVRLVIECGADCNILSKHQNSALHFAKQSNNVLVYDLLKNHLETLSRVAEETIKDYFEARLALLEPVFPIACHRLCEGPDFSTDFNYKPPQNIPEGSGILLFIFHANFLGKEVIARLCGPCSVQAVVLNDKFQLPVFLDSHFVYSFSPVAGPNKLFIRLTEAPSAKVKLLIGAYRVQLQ
# Assay: qHTS Validation Assay for Inhibitors for MPP8 Chromodomain Interactions with Methylated Histone Tails (AID 488949); further: nearly all actives have a fitted effect of over 55% in size; further: potency means the concentration at half of the fitted maximal effect; on activity change, negative = inhibition: top concentration of the series differs between compounds; on the % scale 0 is the no-effect control and ±100 the full control effect
# Details: AlphaScreen MPP8 binding to H3K9me3 peptide; series mostly up to 57.1 µM; activity change, negative = inhibition: at the top concentration
# Method in brief: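 MPP8 (50 nM) was pre-bound to 50 nM biotinylated H3(1-18)K9me3 peptide in PBS pH 7.4 with 0.01% Tween-20. Compounds were then added for 30 min at room temperature, and complex disruption was read by AlphaScreen with streptavidin donor and nickel-chelate acceptor beads.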
row,Compound,Potency
1,Cc1nc(-c2ccc(-c3ccc(C(=O)N4CCc5cc6c(cc54)C4(CCN(C)CC4)CO6)cc3)c(C)c2)no1,11.2 µM (active)
2,CN[C@@H](C)[C@H](O)c1ccccc1,3.55 µM (active)
3,C[N+](C)(C)CC(=O)O,inactive
4,CC[C@@H]1C(=O)OC[C@@H]1Cc1cncn1C,inactive

# Molecular target: Galactokinase (Homo sapiens) (UniProt P51570)
# Sequence (P51570 whole entry, looked up): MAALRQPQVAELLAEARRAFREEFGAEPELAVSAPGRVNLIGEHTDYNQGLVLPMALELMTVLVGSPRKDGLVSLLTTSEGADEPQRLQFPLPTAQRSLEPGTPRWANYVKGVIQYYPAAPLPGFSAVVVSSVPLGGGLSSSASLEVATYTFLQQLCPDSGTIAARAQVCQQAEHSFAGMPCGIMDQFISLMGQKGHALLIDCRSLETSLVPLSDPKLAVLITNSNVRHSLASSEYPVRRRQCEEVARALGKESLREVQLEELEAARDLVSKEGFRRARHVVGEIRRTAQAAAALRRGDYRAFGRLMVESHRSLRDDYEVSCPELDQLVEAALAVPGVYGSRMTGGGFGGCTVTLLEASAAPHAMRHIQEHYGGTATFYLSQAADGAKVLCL
# Assay: qHTS Validation Assay for Inhibitors of Human Galactokinase (GALK) (AID 493189); further: 0% is about no effect
# Details: purified human GALK enzyme activity, qHTS 7-point titration; series mostly up to 57.5 µM; activity change, negative = inhibition: at the top concentration
# Method in brief: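 GALK (5 nM) with 35 uM ATP and 100 uM galactose in HEPES pH 8.0 with MgCl2, NaCl, DTT and BSA. Reaction ran 1 h at room temperature. Residual ATP read by Kinase-Glo Plus luminescence.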
Compound,"activity change, negative = inhibition",outcome
Cc1nc(-c2ccc(-c3ccc(C(=O)N4CCc5cc6c(cc54)C4(CCN(C)CC4)CO6)cc3)c(C)c2)no1,-1.24% (inactive),
CN[C@@H](C)[C@H](O)c1ccccc1,-4.66% (inactive),
C[N+](C)(C)CC(=O)O,1.01% (inactive),
CC[C@@H]1C(=O)OC[C@@H]1Cc1cncn1C,,inactive

# System: not listed separately
# Assay: Validation screen for small molecules that induce DNA re-replication in SW480 colon adenocarcinoma cells (AID 504364); further: 0% is about no effect
# Details: DNA re-replication phenotype (high-content imaging); series mostly up to 46.1 µM; activity (re-replication induction): at the top concentration
# Method in brief: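 Cells are treated 48 hr with test compound, stained 40 min with Hoechst at 37 C, and scanned for nuclear fluorescence; compounds inducing re-replication increase nuclei with elevated intensity.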
Compound,activity (re-replication induction),outcome
Cc1nc(-c2ccc(-c3ccc(C(=O)N4CCc5cc6c(cc54)C4(CCN(C)CC4)CO6)cc3)c(C)c2)no1,-1.63% (inactive),
CN[C@@H](C)[C@H](O)c1ccccc1,19.8% (inactive),
C[N+](C)(C)CC(=O)O,-2.86% (inactive),
CC[C@@H]1C(=O)OC[C@@H]1Cc1cncn1C,,inactive

# System: not listed separately
# Assay: Inducers of the Endoplasmic Reticulum Stress Response (ERSR) in human glioma: Validation (AID 504836); further: 0% is about no effect
# Details: human glioma cells, ER stress response reporter; series mostly up to 38.3 µM; activation: at the top concentration
# Method in brief: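 ERSR induction read as luciferase luminescence (Bright-Glo, 10 min at room temperature) in stably transfected human U87-MG glioma cells exposed to compounds for 16 h, using GRP78 as sensor.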
Compound,activation,Potency
CC(C[N+](C)(C)C)OC(N)=O (configuration not stated),-4.1% (inactive),
CC(C)(Sc1ccc(CCN(CCCCC2CCCCC2)C(=O)NC2CCCCC2)cc1)C(=O)O,-2.92% (inactive),
COc1cc2c(cc1O)CC[C@@H]1[C@@H]2CC[C@]2(C)[C@@H](O)CC[C@@H]12,-1.73% (inactive),
CC1=C(/C=C/C(C)=C/C=C/C(C)=C/C(=O)O)C(C)(C)CCC1,1.14% (inactive),
CCN1CCc2nc(N)oc2CC1,1.34% (inactive),
CCn1cc(C(=O)O)c(=O)c2cc3c(cc21)OCO3,-4.47% (inactive),
NCCCC(N)(C(=O)O)C(F)F (configuration not stated),-0.54% (inactive),
Cc1cccc(C#Cc2ccccc2)n1,-6.45% (inactive),
NCCS,-1% (inactive),
CCN(CC)CCn1c(=O)c(Cc2ccc(OC)cc2)nc2ccccc21,-3.81% (inactive),
C[C@@H](N)C1CCC(C(=O)Nc2ccncc2)CC1 (some centres not stated),-3.25% (inactive),
Cc1cccc(-c2[nH]c(C(C)(C)C)nc2-c2ccc3nccnc3c2)n1,-4.45% (inactive),
CS(=O)(=O)Nc1ccc([N+](=O)[O-])cc1Oc1ccccc1,-1.89% (inactive),
CCN(CC)CCNC(=O)c1ccc(NC(C)=O)cc1,6.94% (inactive),
C[C@]12C[C@H](O)[C@H]3[C@@H](CCC4=CC(=O)CC[C@@]43C)[C@@H]1CC[C@@H]2C(=O)CO,-5.64% (inactive),
CCOC(=O)C(C)Oc1cccc2c(=O)n(CC(=O)Nc3ccc4c(c3)OCCO4)ccc12 (configuration not stated),-3.02% (inactive),
COc1cc2nc(N3CCCN(C)CC3)nc(NC3CCN(Cc4ccccc4)CC3)c2cc1OC,-9.85% (inactive),
CC(C)c1ccc2c(c1)c(SC(C)(C)C)c(CC(C)(C)C(=O)O)n2Cc1ccc(Cl)cc1,2.72% (inactive),
C[N+](C)(C)CC(=O)O,-2.59% (inactive),
CN1C(=O)CC[C@H]1c1cccnc1,-2.7% (inactive),
CC(C)C[C@H](NC(=O)[C@@H](O)[C@H](N)Cc1ccccc1)C(=O)O,-3.86% (inactive),
NC(CO)C(=O)NNCc1ccc(O)c(O)c1O (configuration not stated),-0.268% (inactive),
CCc1c(C)[nH]c2c1C(=O)C(CN1CCOCC1)CC2 (configuration not stated),0.223% (inactive),
CC(=O)Oc1ccccc1C(=O)O,-2.12% (inactive),
CC(C)(C)NCC(O)c1ccc(O)c(CO)c1 (configuration not stated),,inactive
